# Data reported in PubChem BioAssay (Tox21).
# Where “and” joins values, the source holds several entries; their conditions need not be identical. Identical values can stand only once. Records with an inconclusive call do not appear. Where a call stands in place of a potency, no number is given. Calls of active or inactive are those of the source. Unless noted, calls come from the whole dose curve; as a rule, active = well fitted curve in the direction sought with a large enough effect in the repeat runs; inconclusive = weak or mixed curves; inactive = no such curve, though single readings can be large; an effect the other way counts as inactive or inconclusive.
# Tests used:
# [1] = qHTS assay to identify small molecule antagonists of the estrogen receptor alpha (ER-alpha) signaling pathway using the BG1 cell line in the presence of 0.1 nM 17-beta-estradiol - cell viability counter screen (AID 1259241); note: nearly all actives have a fitted effect of over 40% in size; note: potency is the fitted concentration of half-maximal effect
# Method in brief: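 CellTiter-Fluor read (30 min, 37C) on ER-alpha/ERE-luc VM7Luc4E2 cells; 22 hr compound treatment; agonist 0.1 nM E2 final; same-well multiplex.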
# [2] = molecular target: Androgen receptor (Homo sapiens) (UniProt P10275); test: qHTS assay to identify small molecule antagonists of the androgen receptor (AR) signaling pathway using the MDA cell line in the presence of 0.5 nM R1881 (AID 1259243); note: nearly all actives have a fitted effect of over 50% in size; note: potency is the fitted concentration of half-maximal effect
# Method in brief: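 Steps: seed MDA-kb2 cells, incubate 5 hr at 37C; pin-transfer compounds in DMSO; add R1881 to 0.5 nM final; incubate 16 hr; add ONE-Glo, wait 30 min at room temperature; read luminescence.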
# [3] = qHTS assay to identify small molecule phospholipidosis (PLD) inducers (AID 1259344; active = well fitted curve in the direction sought with a large enough effect; an effect the other way counts as inactive or inconclusive)
# Method in brief: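 Fluorescent phospholipid staining (LipidTOX Red) measured by automated microscopy in fixed HepG2 cells after 24 h treatment; nuclei counterstained with Hoechst 33342; amiodarone as reference inducer.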
# [4] = qHTS assay to identify small molecule HDAC inhibitors (AID 1259364); note: nearly all actives have a fitted effect of over 45% in size; note: potency is the fitted concentration of half-maximal effect
# Method in brief: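 Homogeneous cell-based luminescent assay of endogenous class I/II HDAC activity; HCT-116 cells, 2 h compound exposure, 30 min HDAC-Glo development at RT.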
# [5] = qHTS assay to identify small molecule HDAC inhibitors - cell viability counter screen (AID 1259365); note: series mostly up to about 92 µM; nearly all actives have a fitted effect of over 50% in size
# Method in brief: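 To flag cytotoxic hits, 1,500 wild-type HCT-116 cells per well, plated the day before, receive test compounds for 2hr at 37 C before CellTiter-Glo reagent and a luminescence read.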
# [6] = qHTS assay to identify small molecule agonists of the sonic hedgehog signaling (Shh) pathway - cell viability counter screen (AID 1259366); note: nearly all actives have a fitted effect of over 50% in size; note: potency is the fitted concentration of half-maximal effect
# Method in brief: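 Fluorescence from CellTiter-Fluor reports live cells in this counter screen. NIH/3T3-derived Gli1-Luc reporter cells receive test compounds for 24hr at 37C; reagent goes in at 23hr.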
# [7] = qHTS assay to identify small molecule agonists of the sonic hedgehog signaling (Shh) pathway (AID 1259368; calls by dose curve;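 note: NIH/3T3-derived 3T3Gli1-Luc cells carrying a stable Gli1-driven firefly luciferase reporter; series mostly up to about 92 µM; nearly all actives have a fitted effect of over 15% in size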)
# Method in brief: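 Steps: seed 3T3 Gli1-Luc cells, incubate 4 hr at 37 C, pin-transfer compounds in DMSO alongside a positive control, incubate 24 hr, add luciferase detection reagent, wait 30 min at room temperature, read luminescence.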
# [8] = qHTS assay to identify small molecule antagonists of the sonic hedgehog signaling (Shh) pathway (AID 1259369; calls by dose curve; note: nearly all actives have a fitted effect of over 45% in size; note: potency is the fitted concentration of half-maximal effect)
# Method in brief: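 Inhibition of Shh signalling is measured as reduced Gli1-response-element firefly luciferase output in an NIH/3T3-derived stable reporter clone stimulated with conditioned medium for 24hr.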
# [9] = molecular target: Estrogen receptor beta (Homo sapiens) (UniProt Q92731); test: qHTS assay to identify small molecule agonists of the estrogen receptor beta (ER-beta) signaling pathway (AID 1259377; active = well fitted activation curve with a large enough effect in the signal ratio in the repeat runs, not every such curve was filed as active; the % refers to the signal ratio)
# Method in brief: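 Screening used GripTite ER-beta-UAS-bla cells held in 2% charcoal-stripped FBS medium. After overnight (16 hr) compound incubation at 37C, beta-lactamase activity was detected with a FRET substrate by fluorescence.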
# [10] = molecular target: Estrogen receptor beta (Homo sapiens) (UniProt Q92731); test: qHTS assay to identify small molecule antagonists of the estrogen receptor beta (ER-beta) signaling pathway (AID 1259378; active = well fitted inhibition curve with a large enough effect in the signal ratio in the repeat runs, not every such curve was filed as active; the % refers to the signal ratio; note: potency is the fitted concentration of half-maximal effect)
# Method in brief: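 Antagonist mode: compounds added to beta-lactamase reporter HEK293T ER-beta-UAS cells stimulated with E2 (1nM final), 16 hr at 37C. LiveBLAzer B/G FRET substrate, 2 hours room temperature, fluorescence read-out.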
# [11] = qHTS assay to identify small molecule agonists of the androgen receptor (AR) signaling pathway in the presence of an antagonist - cell viability counter screen (AID 1259379); note: nearly all actives have a fitted effect of over 25% in size; note: potency is the fitted concentration of half-maximal effect
# Method in brief: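 Fluorescence from CellTiter-Fluor, added after 15 hr and read 1 hr later, gave cell viability. Cells were MDA-kb2 exposed to compounds (15 concentrations) in the presence of 3.0uM nilutamide at 37C, 0% CO2.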
# [12] = molecular target: Androgen receptor (Homo sapiens) (UniProt P10275); test: qHTS assay to identify small molecule agonists of the androgen receptor (AR) signaling pathway in the presence of an antagonist (AID 1259381; calls by dose curve; note: nearly all actives have a fitted effect of over 15% in size)
# Method in brief: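 Cells are MDA-kb2 (human breast carcinoma, MMTV-luc, AR/GR responsive). Nilutamide is present at 3.0uM final throughout; compounds are added at 15 concentrations and incubated 16hr at 37C before ONE-Glo luminescence detection.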
# [13] = molecular target: Estrogen receptor (Homo sapiens) (UniProt P03372); test: qHTS assay to identify small molecule antagonists of the estrogen receptor alpha (ER-alpha) signaling pathway using the BG1 cell line in the presence of 0.1 nM 17-beta-estradiol (AID 1259244); note: nearly all actives have a fitted effect of over 50% in size; note: potency is the fitted concentration of half-maximal effect
# Method in brief: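 After 5 days in hormone-depleted medium (charcoal-stripped serum, no phenol red), VM7Luc4E2 cells were seeded, incubated 24 h, then co-treated with compound and 0.1 nM (final) estradiol for 22 h before luminescence detection.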
# [14] = qHTS assay to identify small molecule antagonists of the sonic hedgehog signaling (Shh) pathway - cell viability counter screen (AID 1259367); note: nearly all actives have a fitted effect of over 55% in size; note: potency is the fitted concentration of half-maximal effect
# Method in brief: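 Using CellTiter-Fluor, viability of Gli1-Luc reporter 3T3 cells is read by fluorescence in the wells used for the Shh luciferase assay. Treatment lasts 23 hr with conditioned medium, then reagent 1 hr at 37C.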
# [15] = qHTS assay to identify small molecule agonists of the estrogen receptor beta (ER-beta) signaling pathway - cell viability counter screen (AID 1259380); note: potency is the fitted concentration of half-maximal effect; nearly all actives have a fitted effect of over 30% in size
# Method in brief: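 Same-well viability counter screen. Cells: ER-beta-UAS-bla HEK293T, plated 6 hr before compound, in 2% charcoal-stripped FBS. Compound exposure 16 hr, 37C; viability by CellTiter-Glo luminescence after 30 min at room temperature.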
# [16] = molecular target: Estrogen receptor (Homo sapiens) (UniProt P03372); test: qHTS assay to identify small molecule agonists of the estrogen receptor alpha (ER-alpha) signaling pathway in the presence of an antagonist (AID 1259383; calls by dose curve; note: nearly all actives have a fitted effect of over 15% in size; note: potency is the fitted concentration of half-maximal effect; for activation: top concentration of the series differs between compounds)
# Method in brief: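 Cells are hormone-deprived for 5 days (charcoal-stripped FBS, no phenol red), plated for 24hr, spiked with 10.0nM ICI-182,780, then dosed at 15 concentrations. After 22hr at 37C, ONE-Glo luminescence reports ERE-luciferase activity.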
# [17] = qHTS assay to identify small molecule agonists or antagonists of the thyroid stimulating hormone receptor (TSHR) signaling pathway - wild type cell line counter screen (AID 1259384; calls by dose curve)
# Method in brief: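 Counter screen in untransfected Hek293: compounds (15-point titration, triplicate) plus phosphodiesterase inhibitor Ro20-1724 added after 18 h plating; 30 min RT. Intracellular cAMP via competitive d2/cryptate immunoassay, 1 h incubation.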
# [18] = molecular target: Thyrotropin receptor (Homo sapiens) (UniProt P16473); test: qHTS assay to identify small molecule antagonists of the thyroid stimulating hormone receptor (TSHR) signaling pathway (AID 1259385; calls by dose curve; note: nearly all actives have a fitted effect of over 20% in size)
# Method in brief: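 Antagonist mode: compound-treated TSHR-expressing HEK293 cells were stimulated with 1.5 ng/mL TSH (final) in presence of Ro20-1724 for 30 min at RT. HTRF cAMP detection after 1 h; each compound tested at 15 concentrations, triplicate.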
# [19] = qHTS assay to identify small molecule antagonists of the estrogen receptor beta (ER-beta) signaling pathway - cell viability counter screen (AID 1259382); note: nearly all actives have a fitted effect of over 55% in size; note: potency is the fitted concentration of half-maximal effect
# Method in brief: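 Following a 6 hr plating period, HEK293T cells carrying a UAS-driven beta-lactamase reporter under ER-beta control received compounds and 1nM E2 (final). After 16 hr at 37C and 2 hr substrate loading, CellTiter-Glo luminescence indicated viability.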
# Sequence of Estrogen receptor beta (Homo sapiens) (Q92731 whole entry, looked up): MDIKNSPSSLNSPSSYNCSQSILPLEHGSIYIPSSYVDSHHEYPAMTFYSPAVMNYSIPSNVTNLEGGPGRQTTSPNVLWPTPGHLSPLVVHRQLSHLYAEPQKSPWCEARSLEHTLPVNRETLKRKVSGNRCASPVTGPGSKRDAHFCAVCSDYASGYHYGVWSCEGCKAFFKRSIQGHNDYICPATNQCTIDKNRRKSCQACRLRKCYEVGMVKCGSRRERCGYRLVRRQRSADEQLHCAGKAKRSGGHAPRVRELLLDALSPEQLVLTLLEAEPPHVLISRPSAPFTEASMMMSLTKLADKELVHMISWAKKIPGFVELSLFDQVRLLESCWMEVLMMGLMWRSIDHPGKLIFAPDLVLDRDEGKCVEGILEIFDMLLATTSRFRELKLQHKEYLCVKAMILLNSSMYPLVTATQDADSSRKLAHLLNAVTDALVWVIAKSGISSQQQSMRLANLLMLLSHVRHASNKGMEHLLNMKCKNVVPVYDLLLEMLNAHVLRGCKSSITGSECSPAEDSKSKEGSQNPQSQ
# Sequence of Estrogen receptor (Homo sapiens) (P03372 whole entry, looked up): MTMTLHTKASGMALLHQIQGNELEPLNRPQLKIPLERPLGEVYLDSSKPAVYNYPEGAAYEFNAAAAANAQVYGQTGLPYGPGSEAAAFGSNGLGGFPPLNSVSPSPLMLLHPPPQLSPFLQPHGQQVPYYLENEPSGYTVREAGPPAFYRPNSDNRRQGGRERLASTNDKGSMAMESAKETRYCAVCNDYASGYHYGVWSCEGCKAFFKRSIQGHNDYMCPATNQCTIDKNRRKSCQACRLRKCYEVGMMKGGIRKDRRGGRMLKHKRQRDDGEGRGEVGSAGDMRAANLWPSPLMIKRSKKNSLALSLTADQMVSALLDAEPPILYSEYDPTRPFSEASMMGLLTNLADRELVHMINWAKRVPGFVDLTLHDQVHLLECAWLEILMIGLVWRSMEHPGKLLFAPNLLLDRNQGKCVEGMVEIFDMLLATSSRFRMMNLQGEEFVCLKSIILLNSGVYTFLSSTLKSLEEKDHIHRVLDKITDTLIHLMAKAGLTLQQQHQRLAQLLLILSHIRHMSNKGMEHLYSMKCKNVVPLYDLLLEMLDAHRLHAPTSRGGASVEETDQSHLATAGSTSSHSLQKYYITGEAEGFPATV
# Sequence of Androgen receptor (Homo sapiens) (P10275 whole entry, looked up): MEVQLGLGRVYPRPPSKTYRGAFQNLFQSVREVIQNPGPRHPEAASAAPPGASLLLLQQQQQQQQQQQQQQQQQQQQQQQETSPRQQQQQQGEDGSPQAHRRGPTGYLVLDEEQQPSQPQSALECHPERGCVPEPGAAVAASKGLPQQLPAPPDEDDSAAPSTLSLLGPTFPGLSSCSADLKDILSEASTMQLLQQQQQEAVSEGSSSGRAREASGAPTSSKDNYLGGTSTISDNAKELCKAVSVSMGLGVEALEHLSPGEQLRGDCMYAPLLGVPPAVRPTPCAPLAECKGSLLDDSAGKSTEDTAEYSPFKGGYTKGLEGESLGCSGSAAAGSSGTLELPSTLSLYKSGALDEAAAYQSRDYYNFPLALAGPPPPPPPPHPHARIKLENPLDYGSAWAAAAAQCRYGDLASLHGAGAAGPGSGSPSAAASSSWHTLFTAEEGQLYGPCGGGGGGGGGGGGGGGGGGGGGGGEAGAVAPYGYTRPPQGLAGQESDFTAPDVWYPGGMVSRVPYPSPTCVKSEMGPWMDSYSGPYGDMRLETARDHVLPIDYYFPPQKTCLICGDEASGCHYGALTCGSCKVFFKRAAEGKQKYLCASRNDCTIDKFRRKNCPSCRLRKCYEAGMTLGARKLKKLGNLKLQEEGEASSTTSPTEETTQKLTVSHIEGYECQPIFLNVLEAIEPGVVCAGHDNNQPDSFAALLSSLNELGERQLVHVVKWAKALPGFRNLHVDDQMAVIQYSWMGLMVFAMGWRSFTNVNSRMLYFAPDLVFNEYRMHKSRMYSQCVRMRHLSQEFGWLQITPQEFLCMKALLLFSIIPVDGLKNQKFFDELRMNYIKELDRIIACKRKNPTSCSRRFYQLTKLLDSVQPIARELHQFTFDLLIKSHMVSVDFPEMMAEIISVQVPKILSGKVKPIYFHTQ
# Sequence of Thyrotropin receptor (Homo sapiens) (P16473 whole entry, looked up): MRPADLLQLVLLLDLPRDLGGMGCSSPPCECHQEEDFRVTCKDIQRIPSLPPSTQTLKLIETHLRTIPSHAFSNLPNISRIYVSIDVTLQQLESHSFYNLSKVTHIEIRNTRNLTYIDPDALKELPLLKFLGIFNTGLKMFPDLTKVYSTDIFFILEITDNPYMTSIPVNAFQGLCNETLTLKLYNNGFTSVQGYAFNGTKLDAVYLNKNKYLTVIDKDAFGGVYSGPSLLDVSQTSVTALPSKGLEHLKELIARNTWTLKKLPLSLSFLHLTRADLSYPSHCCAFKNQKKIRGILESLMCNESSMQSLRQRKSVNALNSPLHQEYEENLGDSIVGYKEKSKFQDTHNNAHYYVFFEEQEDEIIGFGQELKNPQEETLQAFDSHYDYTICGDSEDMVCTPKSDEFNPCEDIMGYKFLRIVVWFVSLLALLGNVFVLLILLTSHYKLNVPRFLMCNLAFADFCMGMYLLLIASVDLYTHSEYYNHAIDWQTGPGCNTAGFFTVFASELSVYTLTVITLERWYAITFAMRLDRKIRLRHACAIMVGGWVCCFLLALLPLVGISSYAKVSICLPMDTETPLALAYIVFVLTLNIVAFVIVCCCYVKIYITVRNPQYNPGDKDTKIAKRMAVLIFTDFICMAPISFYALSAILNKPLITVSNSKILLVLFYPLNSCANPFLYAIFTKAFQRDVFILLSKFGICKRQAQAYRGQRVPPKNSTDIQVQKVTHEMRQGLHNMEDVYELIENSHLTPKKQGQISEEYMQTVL
SMILES,Potency [1],Potency [2],Potency [3],Potency [4],Potency [5],Potency [6],Potency [7],Potency [8],Potency [9],Potency [10],Potency [11],Potency [12],Potency [13],Potency [14],Potency [15],Potency [16],outcome [17],Potency [18],Potency [19]
O=C(NOCC1CC1)c1ccc(F)c(F)c1Nc1ccc(I)cc1Cl,inactive,8.41 µM (active),inactive,inactive,inactive,inactive,inactive,13.3 µM (active),inactive,8.41 µM (active),29.8 µM (active),inactive,–,–,–,–,–,–,–
CC(C)=CCOc1ccc(/C=C/C(=O)c2ccc(OCC=C(C)C)cc2OCC(=O)O)cc1,inactive,inactive,inactive,inactive,inactive,inactive,inactive,inactive,–,–,–,inactive,inactive,inactive,5.96 µM (active),inactive,inactive,inactive,–
O=C(Nc1cccc([N+](=O)[O-])c1)c1cc2ccccc2cc1O,inactive,5.45 µM (active),–,–,inactive,inactive,inactive,–,–,–,–,inactive,5.45 µM (active),–,30.6 µM (active),inactive,inactive,inactive,0.77 µM (active)
CCCCCCCCCCCCCCCCCC[N+](C)(C)C,inactive,27.4 µM (active),–,inactive,–,68.8 µM (active),inactive,0.274 µM (active),–,–,–,inactive,54.6 µM (active),–,27.4 µM (active),–,inactive,inactive,–
c1cc(C(c2ccc(OCC3CO3)cc2)c2ccc(OCC3CO3)cc2)ccc1OCC1CO1 (stereo not given),inactive,–,–,inactive,inactive,61.1 µM (active),inactive,54.5 µM (active),–,–,inactive,inactive,inactive,–,–,inactive,inactive,–,inactive
Cc1cc(O)c2ccccc2c1O,29.8 µM (active),11.9 µM (active),inactive,–,–,5.31 µM (active),inactive,13.3 µM (active),–,–,–,inactive,13.3 µM (active),13.3 µM (active),13.3 µM (active),inactive,inactive,–,23.7 µM (active)
CCCCCCOC(=O)c1ccc(O)cc1,inactive,inactive,–,24.4 µM (active) and 27.3 µM (active),inactive,–,–,–,inactive,–,inactive,inactive,inactive,–,48.6 µM (active),27.3 µM (active),inactive,–,inactive
Fc1ccc(C(c2ccc(F)cc2)N2CCN(C/C=C/c3ccccc3)CC2)cc1,inactive,–,–,inactive,inactive,inactive,inactive,inactive,inactive,16.8 µM (active),–,–,inactive,inactive,–,inactive,inactive,inactive,–
